Counter-ions that a name gives are not always drawn.
Tested on: Danio rerio larvae (5 dpf)
Assay: combined upward orientation toward moving lines (periods 7-14) minus DMSO control (percentage points); higher = more orientation with moving lines than DMSO larvae
Conditions: 10 µM; exposure time: 3 h pre-incubation + 3 h imaging
Procedure: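 Wild-type 5 dpf zebrafish larvae (n=48 per drug, 96-well plates, 28.5 °C) were exposed to Tocris FDA-approved library compounds at 10 µM (0.1% DMSO) for 3 h before and 3 h during imaging. Images were taken every 6 s during visual and acoustic stimuli, and larvae were tracked with Z-LaP Tracker. Each measure is the treated-group mean minus the DMSO control mean (n=844), in percentage points. This mapping covers compounds with 5-character plate codes.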

| Compound | combined upward orientation toward moving lines |
| --- | --- |
| CC(=O)Nc1ccc(O)cc1 [Acetaminophen] | -1.22 |
| O=C(O)C[C@H](O)C[C@H](O)/C=C/c1c(C2CC2)nc2ccccc2c1-c1ccc(F)cc1 [Pitavastatin calcium] | 2.14 |
| CC(C)OC(=O)C(C)(C)Oc1ccc(C(=O)c2ccc(Cl)cc2)cc1 [Fenofibrate] | 6.13 |
| O=C1CCc2ccc(OCCCCN3CCN(c4cccc(Cl)c4Cl)CC3)cc2N1 [Aripiprazole] | -7.24 |
| CN(C)CCc1c[nH]c2ccc(C[C@H]3COC(=O)N3)cc12 [Zolmitriptan] | -1.47 |
| OCCN1C[C@H](O)[C@@H](O)[C@H](O)[C@H]1CO [Miglitol] | -1.58 |
| CNC(=O)c1cc(Oc2ccc(NC(=O)Nc3ccc(Cl)c(C(F)(F)F)c3)cc2)ccn1 [Sorafenib] | -23.2 |
| O=c1n(CCCN2CCN(c3cccc(Cl)c3)CC2)nc2ccccn12 [Trazodone hydrochloride] | -3.19 |
| CNS(=O)(=O)Cc1ccc2[nH]cc(CCN(C)C)c2c1 [Sumatriptan succinate] | -8.09 |
| NS(=O)(=O)c1cc2c(cc1Cl)NC(C1CC3C=CC1C3)NS2(=O)=O (configuration not stated) [Cyclothiazide] | -2.57 |
| CCCc1nn(C)c2c(=O)[nH]c(-c3cc(S(=O)(=O)N4CCN(C)CC4)ccc3OCC)nc12 [Sildenafil citrate] | 0.372 |
| COc1ccccc1Oc1c(NS(=O)(=O)c2ccc(C(C)(C)C)cc2)nc(-c2ncccn2)nc1OCCO [Bosentan] | -0.697 |
| CCCCCCCN(CC)CCCC(O)c1ccc(NS(C)(=O)=O)cc1 (configuration not stated) [Ibutilide hemifumarate] | -0.0944 |
| N#Cc1ccc2[nH]cc(CCCCN3CCN(c4ccc5oc(C(N)=O)cc5c4)CC3)c2c1 [Vilazodone hydrochloride] | -4.15 |
| CCCC1O[C@@H]2C[C@H]3[C@@H]4CCC5=CC(=O)C=C[C@]5(C)[C@H]4[C@@H](O)C[C@]3(C)[C@]2(C(=O)CO)O1 (some centres not stated) [Budesonide] | 0.263 |
| OC(c1cc(C(F)(F)F)nc2c(C(F)(F)F)cccc12)C1CCCCN1 (configuration not stated) [Mefloquine hydrochloride] | 5.79 |
| C[C@H]1O[C@H](O[C@H]2[C@H](O)[C@@H](O)[C@@H](O[C@H]3[C@H](O)[C@@H](O)C(O)O[C@@H]3CO)O[C@@H]2CO)[C@H](O)[C@@H](O)[C@@H]1N[C@H]1C=C(CO)[C@@H](O)[C@H](O)[C@H]1O (some centres not stated) [Acarbose] | 4.65 |
| CCc1nc(N)nc(N)c1-c1ccc(Cl)cc1 [Pyrimethamine] | 7.4 |
| CC(=O)Oc1cc2c(s1)CCN(C(C(=O)C1CC1)c1ccccc1F)C2 (configuration not stated) [Prasugrel] | -5.5 |

| Compound | combined upward orientation toward moving lines |
| --- | --- |
| Clc1ccc2nsnc2c1NC1=NCCN1 [Tizanidine hydrochloride] | -5.19 |
| CNCc1ccc(-c2[nH]c3cc(F)cc4c3c2CCNC4=O)cc1 [Rucaparib camsylate] | 2 |
| CC[C@H]1OC(=O)[C@H](C)[C@@H](O[C@H]2C[C@@](C)(OC)[C@@H](O)[C@H](C)O2)[C@H](C)[C@@H](O[C@@H]2O[C@H](C)C[C@H](N(C)C)[C@H]2O)[C@](C)(O)C[C@@H](C)CN(C)[C@H](C)[C@@H](O)[C@]1(C)O [Azithromycin] | -3.81 |
| CN[C@H]1CC[C@@H](c2ccc(Cl)c(Cl)c2)c2ccccc21 [Sertraline hydrochloride] | -5.13 |
| COc1cc([C@@H]2c3cc4c(cc3[C@@H](O[C@@H]3O[C@@H]5CO[C@@H](C)O[C@H]5[C@H](O)[C@H]3O)[C@H]3COC(=O)[C@H]23)OCO4)cc(OC)c1O [Etoposide] | -2.65 |
| C#CCN[C@@H]1CCc2ccccc21 [Rasagiline mesylate] | -1.34 |
| C[C@@H]1C[C@H]2[C@@H]3CCC4=CC(=O)C=C[C@]4(C)[C@@]3(F)[C@@H](O)C[C@]2(C)[C@@]1(O)C(=O)CO [Dexamethasone] | -5.03 |
| COc1cc2nccc(Oc3ccc(NC(=O)C4(C(=O)Nc5ccc(F)cc5)CC4)cc3)c2cc1OC | -10.5 |
| CC(C)COCC(CN(Cc1ccccc1)c1ccccc1)N1CCCC1 (configuration not stated) [Bepridil hydrochloride] | 3.56 |
| OCc1cc(C(O)CNCCCCCCOCCCCc2ccccc2)ccc1O (configuration not stated) [Salmeterol xinafoate] | -1.98 |
| COCCc1ccc(OCC(O)CNC(C)C)cc1 (configuration not stated) [Metoprolol tartrate] | -3.38 |
| CC(C)(C(=O)O)c1ccc(C(O)CCCN2CCC(C(O)(c3ccccc3)c3ccccc3)CC2)cc1 (configuration not stated) [Fexofenadine hydrochloride] | 1.12 |
| COc1ccccc1OCC(O)CN1CCN(CC(=O)Nc2c(C)cccc2C)CC1 (configuration not stated) [Ranolazine dihydrochloride] | 4.03 |
| Cc1cc2c(s1)Nc1ccccc1N=C2N1CCN(C)CC1 [Olanzapine] | 3.25 |
| N#C[C@@H]1C[C@@H]2C[C@@H]2N1C(=O)[C@@H](N)C12CC3CC(CC(O)(C3)C1)C2 [Saxagliptin hydrochloride] | -3.59 |
| COc1cc(N)c(Cl)cc1C(=O)NC1CCN(CCCOc2ccc(F)cc2)CC1OC (configuration not stated) [Cisapride] | -4.69 |
| NC(=O)OCC(COC(N)=O)c1ccccc1 [Felbamate] | 4.58 |
| CN(C)C(=N)NC(=N)N [Metformin hydrochloride] | 1.11 |

Source: the supplement of paper PMC9950053
